Records with an inconclusive call do not appear. Entries that show only a call come without a potency. The source made the active and inactive calls. Calls follow the shape of the full dose curve.
Potency is read from the fitted curve at half-maximal effect.

A short description of this test: qHTS assay for small molecule disruptors of the mitochondrial membrane potential - 1 hr assay (AID 651754). Also: nearly all actives have a fitted effect of over 35% in size. Conditions: series mostly up to 92.2 µM. From the text:
National Center for Advancing Translational Sciences [NCATS]
NIH Chemical Genomics Center [NCGC]
National Institutes of Environmental Health Sciences [NIEHS]
National Toxicology Program [NTP]
Mitochondrial membrane potential (MMP), one of the parameters for mitochondrial function, is generated by mitochondrial electron transport chain that creates an electrochemical gradient by a series of redox reactions. This gradient drives the synthesis of ATP, a crucial molecule for various cellular processes. Measuring MMP in living cells is commonly used to assess the effect of chemicals on mitochondrial function. […] The dye accumulates in the mitochondria of healthy cells as aggregates, with red fluorescence. The mitochondrial potential collapses and the dye can no longer accumulate in the mitochondria and remains in the cytoplasm in monomers, with green fluorescence.
2,000 HepG2 cells in 5 uL/well were dispensed into black, clear-bottom 1536-well plates using a Multidrop Combi (Thermo Scientific) dispenser. The assay plates were incubated overnight at 37C to allow cells to attach to the wells, followed by the transfer of 23 nL compound or DMSO vehicle by a pin tool (Kalypsys). The plates were incubated for 1 hr at 37C and 5% CO2, followed by the addition of 5 uL of 2X Mito-MPS dye (BD Biosciences) into each well using Flying Reagent Dispenser (Aurora Discovery) and then following 30 min incubation at 37C. Fluorescence intensity (490nm excitation and 535nm emission for monomers; and 540nm excitation and 590nm emissions for aggregates) was measured using an Envision plate reader.
On the technique in general: Quantitative high-throughput screening tests each substance at several concentrations.
On to `Nc1ccc(N=Nc2ccccc2)c(N)n1`, for which the Potency was 18.8 µM (active).

Turning to `Cc1ncc[nH]1`, the Potency entry was “inactive”.

Regarding `CC(C)(C)CC(C)(C)c1ccc(OCCO)cc1`, the Potency result was “inactive”.

Take `Oc1ccc(/C=C/c2cc(O)cc(O)c2)cc1`: the Potency was 1.88 µM (active).

With `Nc1ncnc2c1ncn2[C@H]1CC[C@@H](CO)O1`, the Potency entry was “inactive”.

As for `CC[C@H]1OC(=O)[C@H](C)[C@@H](O[C@H]2C[C@@](C)(OC)[C@@H](O)[C@H](C)O2)[C@H](C)[C@@H](O[C@@H]2O[C@H](C)C[C@H](N(C)C)[C@H]2O)[C@](C)(O)C[C@@H](C)CN(C)[C@H](C)[C@@H](O)[C@]1(C)O`, the Potency result is “inactive”.

On to `O=c1n(CC2CO2)c(=O)n(CC2CO2)c(=O)n1CC1CO1` (stereo not drawn), for which the Potency entry was “inactive”.

In the case of `NCCN`, the Potency entry was “inactive”.

As for `CC/C=C\C/C=C\C/C=C\CCCCCCCC(=O)O`, the Potency result was “inactive”.

Take `OB(O)O`: the Potency entry was “inactive”.

Turning to `CCCCO`, the Potency result was “inactive”.

`Cc1ccc(S(=O)(=O)O)cc1C`: the Potency entry was “inactive”.

On to `CC1=CC(=O)NS(=O)(=O)O1`, for which the Potency entry is “inactive”.

On to `OCC(O)CO`, for which the Potency result is “inactive”.

Turning to `CC1=CCC2CC1C2(C)C` (stereo not drawn), the Potency entry was “inactive”.

For the compound `CCCCC`, the Potency entry was “inactive”.

With `O.O.O.O.O.O.O.O=S(=O)([O-])[O-].[Co+2]`, the Potency result was “inactive”.

`C[C@H](CCC(=O)O)[C@H]1CC[C@H]2[C@@H]3[C@H](O)C[C@@H]4C[C@H](O)CC[C@]4(C)[C@H]3C[C@H](O)[C@]12C`: the Potency entry was “inactive”.

Consider `C[C@H](CCC(=O)O)[C@H]1CC[C@H]2[C@@H]3CC[C@@H]4C[C@H](O)CC[C@]4(C)[C@H]3C[C@H](O)[C@]12C`, for which the Potency result was “inactive”.

For the compound `NC(N)=O`, the Potency result was “inactive”.

Take `CO/N=C(/C(=O)N[C@@H]1C(=O)N2C(C(=O)O)=C(COC(N)=O)CS[C@H]12)c1ccco1`: the Potency entry is “inactive”.

Turning to `OC[C@H]1O[C@@H]2O[C@H]3[C@H](O)[C@@H](O)[C@@H](O[C@H]4[C@H](O)[C@@H](O)[C@@H](O[C@H]5[C@H](O)[C@@H](O)[C@@H](O[C@H]6[C@H](O)[C@@H](O)[C@@H](O[C@H]7[C@H](O)[C@@H](O)[C@@H](O[C@H]1[C@H](O)[C@H]2O)O[C@@H]7CO)O[C@@H]6CO)O[C@@H]5CO)O[C@@H]4CO)O[C@@H]3CO`, the Potency result is “inactive”.

Take `O=P(O)(O)O`: the Potency entry is “inactive”.

For the compound `ClC(Cl)Cl`, the Potency result is “inactive”.

In the case of `OCl`, the Potency result was “inactive”.

On to `OCc1ccccc1`, for which the Potency entry is “inactive”.

Take `CC(C)O`: the Potency entry is “inactive”.

`[O-][N+](=Nc1ccccc1)c1ccccc1`: the Potency result was “inactive”.

These data come from PubChem BioAssay (NCATS).
